The text below walks through data of PubChem BioAssay AID435006 (Sanford-Burnham Center for Chemical Genomics, 2010).

Out of some 1,300 compounds screened, about 1,100 (85%) were called active. No stated cut-off is given here; in the data, active means inhibition above about 48%; inactive means the rest. The set was probably picked from earlier hits. Not all results are given here.

A word on the inhibition: it is the relative decrease from the control value, in per cent.

The assay in a line: yeast-expressed human NALP3 blockade – luminescence, single concentration, confirmation (AID 435006). The note with it: yeast expressing human NALP3, luminescence; at 10 µM; active compounds read high.
As to `Cc1cc2ccccn2c1C(C[N+](=O)[O-])c1c(F)cccc1Cl` (stereo unspecified), the inhibition was 72.8% (active).
Turning to `CCCCCCCCCCCCn1ccc(=N)cc1`, the inhibition is 82.9% (active).
With `Cc1ccc(-c2nc3ccccc3c(=O)n2-c2ccc(Br)cn2)cc1`, the inhibition is 73.3% (active).
The same measure for `C[C@]12CCC3C(CC[C@H]4C[C@@H](O)CC[C@]34C)C1CC[C@@H]2O` (stereo partly specified): 57.9% (active); for `C[C@]12CCC3C(CC[C@H]4C[C@@H](O)CC[C@]34C)C1C[C@@H](O)[C@H]2O` (stereo partly specified): 53% (active).
The figure for `O=C1/C(=C\c2ccc3c(c2)OCO3)N2CCC1CC2` is 59.5% (active).
